In PubChem BioAssay AID1508625 (Wald Lab, School of Medicine, Case Western Reserve …, 2021) one finds corrected activity, negative = more killing and z-score data, which are given here for 39 compounds.

The nature of the experiment: small molecules boosting NK-mediated OVCAR3 lysis – imaging, primary NK cells, calcein-AM imaging, primary screen (AID 1508625).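 Also: compound given to NK cells 16 h before adding targets at 1.5 to 1 ratio.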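 As to z-score: more negative robust z means stronger NK killing of tumor cells.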 Particulars: OVCAR3 lysis by primary NK cells, at 5 µM; z-score: measured here: robust Z-score, single-point normalisation.
For the compound `CC(C)(C)NC(=O)C(=O)NN=Cc1cccc(Br)c1`, the corrected activity, negative = more killing is -4.27% and the z-score is -1.82.

Consider `Cc1ccc2oc(-c3ccc(NC(=O)c4cccc(F)c4)c(C)c3)nc2c1`, for which the z-score was -3.29 and the corrected activity, negative = more killing is -9.28%.

Take `Cc1ccc(S(=O)(=O)n2nnc3ccccc32)c(C)c1C`: the corrected activity, negative = more killing was -4.06% and the z-score was -1.51.

Turning to `CCN(CC)c1cc(O)c2c(c1N)C(=O)c1ccccc1C2=O`, the z-score was -0.772 and the corrected activity, negative = more killing is -2.05%.

For the compound `O=C(c1ccc(Cn2c(=S)[nH]c3cc4c(cc3c2=O)OCO4)cc1)N1CCC(N2CCCCC2)CC1`, the corrected activity, negative = more killing was -3.36% and the z-score was -0.889.

With `COc1ccc(Oc2c(C(F)(F)F)oc3cc(OC(=O)c4ccc(OC)c(OC)c4)ccc3c2=O)cc1`, the corrected activity, negative = more killing is -1.55% and the z-score was -0.672.

`CCOc1ccc(N2CC(C(=O)Nc3cc(C)ccn3)CC2=O)cc1` (stereo not drawn): the corrected activity, negative = more killing was -3.29% and the z-score is -1.23.

Turning to `Cc1ccc(C(=O)Nc2ccc3nn(-c4cccc(Cl)c4)nc3c2)cc1[N+](=O)[O-]`, the corrected activity, negative = more killing was -0.361% and the z-score was -0.128.

Take `COCCNC(=O)c1c[nH]c2ccc(S(=O)(=O)Nc3ccc4c(c3)OCCO4)cc2c1=O`: the z-score is -1.29 and the corrected activity, negative = more killing is -5.25%.

`O=C(Nc1cc([N+](=O)[O-])ccc1Cl)c1cnc2n(c1=O)CCS2`: the z-score was -0.332 and the corrected activity, negative = more killing is -1.04%.

On to `COC(=O)c1[nH]c(=O)c2ccccc2c1O`, for which the corrected activity, negative = more killing was -4.14% and the z-score is -1.63.

For `O=C(NC1CCCCCC1)c1coc(=O)c2ccccc12`, the corrected activity, negative = more killing was -2.46% and the z-score is -0.781.

On to `CCOCCCNC(=O)c1ccc(N2CCCC2=O)cc1`, for which the corrected activity, negative = more killing was -4.67% and the z-score was -1.26.

For the compound `Cc1ccc(OCC(=O)Nc2ccc(N3CCOCC3)c(Cl)c2)cc1`, the corrected activity, negative = more killing is -5.7% and the z-score was -1.77.

`O=C1CC(c2ccc(Cl)cc2)CC2=C1C(c1cccc(F)c1)Nc1ccccc1N2` (stereo not drawn): the z-score is -2.95 and the corrected activity, negative = more killing is -9.53%.

As for `Cc1cc(=O)n2[nH]c(C)cc2n1`, the z-score is -0.975 and the corrected activity, negative = more killing is -3.27%.

On to `Cc1ccc(C(=O)N2C(=O)C(c3ccccc3)Oc3ccccc32)cc1` (stereo not drawn), for which the z-score was -3.35 and the corrected activity, negative = more killing is -10.8%.

Take `COc1cc2c(cc1NC(=O)COc1ccccc1F)oc1ccccc12`: the corrected activity, negative = more killing is 0.193% and the z-score is 0.0792.

In the case of `O=C(COc1ccccc1F)N1CCc2ccccc2C1`, the corrected activity, negative = more killing was -4.1% and the z-score is -1.68.

With `CC(C)(C)c1ccc(-c2nc3cc(NC(=O)Cc4ccccc4)ccc3o2)cc1`, the corrected activity, negative = more killing is -3% and the z-score was -1.06.

As for `Cc1cc(C)c2oc(-c3ccc(C)c(N=Cc4cccc([N+](=O)[O-])c4O)c3)nc2c1`, the corrected activity, negative = more killing was -14.1% and the z-score is -2.97.

With `CCn1cnc2sc(C(=O)Nc3cccc([N+](=O)[O-])c3)c(C)c2c1=O`, the z-score was -0.931 and the corrected activity, negative = more killing was -2.56%.

On to `Cc1ccc(NCc2cccnc2)cc1`, for which the corrected activity, negative = more killing is -1.25% and the z-score is -0.529.

On to `COc1ccccc1N1CCN(C(=O)NC2CCCCC2)CC1`, for which the z-score is -0.0428 and the corrected activity, negative = more killing was -0.143%.

In the case of `COc1ccc(CNC(=O)CCN2C(=O)C3C4C=CC(CC4)C3C2=O)cc1` (stereo not drawn), the corrected activity, negative = more killing is -5.25% and the z-score was -1.67.

`Cc1ccc(C(=O)COC(=O)c2ccc(N3C(=O)C4CCC(C)CC4C3=O)cc2)cc1[N+](=O)[O-]` (stereo not drawn): the z-score is -1.37 and the corrected activity, negative = more killing is -2.55%.

Take `CCOC(=O)C1C(c2ccccc2)NC(=S)NC1(O)C(F)(F)F` (stereo not drawn): the corrected activity, negative = more killing is -1.39% and the z-score was -0.43.

Consider `Cc1ccc(NC(=O)CSc2nc3c(cc2C#N)CCCCC3)cc1`, for which the z-score is 0.825 and the corrected activity, negative = more killing is 2.66%.

Regarding `CCOC(=O)C(Cc1ccccc1)C(=O)N(C1CCCCC1)C1CCCCC1` (stereo not drawn), the corrected activity, negative = more killing is -3.39% and the z-score was -1.82.

As for `CCOc1ccc2nc(SCC(=O)Nc3ccccc3C(=O)O)sc2c1`, the corrected activity, negative = more killing was -4.64% and the z-score was -1.75.

Regarding `COc1ccc(S(=O)(=O)NCc2ccc(C(=O)N(C)Cc3ccco3)cc2)cc1`, the z-score was -1.89 and the corrected activity, negative = more killing was -7.7%.

Take `CC(C)c1ccc(NC(=O)c2cc(S(=O)(=O)N3CCN(c4ccccc4)CC3)ccc2F)cc1`: the corrected activity, negative = more killing is -8.98% and the z-score was -2.42.

On to `O=C(Nc1cccc(Br)c1)c1ccc2snnc2c1`, for which the z-score is -1.17 and the corrected activity, negative = more killing was -3.91%.

Turning to `COc1ccc(C(=O)Nc2ccc3oc(-c4ccccc4)nc3c2)cc1OC`, the z-score was -1.28 and the corrected activity, negative = more killing was -2.95%.

With `CCc1ccc(NS(=O)(=O)c2ccc3[nH]cc(C(=O)N(C)Cc4ccccc4)c(=O)c3c2)cc1`, the corrected activity, negative = more killing was -2.32% and the z-score was -0.569.

As for `Cc1ccc(C)c(Cn2cccc2C#N)c1`, the corrected activity, negative = more killing was -4.01% and the z-score is -1.08.

Take `COc1cc(NS(=O)(=O)c2ccc(NC(=O)c3ccc(OC)c(OC)c3)cc2)ncn1`: the corrected activity, negative = more killing is -3.26% and the z-score was -1.01.

`O=C(NC(=S)NN1CCOCC1)c1ccc(Br)cc1`: the z-score was -0.33 and the corrected activity, negative = more killing is -1.04%.

With `Cc1oc2c(C)c3oc(=O)c(C)c(C)c3cc2c1-c1ccccc1`, the corrected activity, negative = more killing is -1.87% and the z-score was -0.558.
